Measurements as given in the supplement of paper PMC12494721.
Structures can show the parent of a compound that is named as a salt.

What was measured:
Details in all cases: incubation time: 27 h, anaerobic, 37 °C;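 for the amine columns active = adjusted P below 0.05 in both replicates with a change the same way and a mean fold change under 0.8 or over 1.25; inactive = the rest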
[1] = tested on: Clostridium sporogenes DSM 1664; assay: growth (OD595) fold change vs plate DMSO controls (fold change (ratio)); higher = more growth
Procedure, shortened: (§1)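 Growth is the fold change relative to the median of plate DMSO controls. Readings came from anaerobic mGAM cultures in 96-well plates grown for 27 h at 37 °C and read at 595 nm. They were blank-subtracted, corrected for compound background with 20 µM compound solutions in water, and converted to OD with a calibration factor of 5. Values are means of 2 biological replicates, and fold changes above 1.5 were set to NA.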

[2] = tested on: Escherichia coli IAI1; assay: as above
Procedure, shortened: as §1

[3] = tested on: Klebsiella aerogenes DSM 30053; assay: as above
Procedure, shortened: as §1

[4] = tested on: Ruminococcus gnavus DSM 108212; assay: as above
Procedure, shortened: as §1

[5] = tested on: Klebsiella aerogenes DSM 30053; assay: fold change of Histamine concentration vs plate DMSO controls (fold change (ratio)); higher = more amine produced, active = hit call of the paper (significant change in both replicates, either direction)
Procedure, shortened: (§2)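 Amines were quantified by LC–triple-quadrupole MS in dynamic MRM mode against external calibration curves, with drift correction within each batch. The samples were whole anaerobic mGAM cultures of four gut bacterial strains, grown for 27 h at 37 °C in 80 µL wells and extracted with cold acetonitrile/methanol with 0.1% formic acid, then centrifuged. Values are reported as fold change over DMSO controls on the same plate. The mean of 2 biological replicates is given.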

[6] = tested on: Clostridium sporogenes DSM 1664; assay: fold change of Tryptamine concentration vs plate DMSO controls (fold change (ratio)); higher = more amine produced, active = hit call of the paper (significant change in both replicates, either direction)
Procedure, shortened: as §2

[7] = tested on: Ruminococcus gnavus DSM 108212; assay: as above
Procedure, shortened: as §2

[8] = tested on: Escherichia coli IAI1; assay: fold change of Putrescine concentration vs plate DMSO controls (fold change (ratio)); higher = more amine produced, active = hit call of the paper (significant change in both replicates, either direction)
Procedure, shortened: as §2

[9] = tested on: Klebsiella aerogenes DSM 30053; assay: as above
Procedure, shortened: as §2

[10] = tested on: Escherichia coli IAI1; assay: fold change of Cadaverine concentration vs plate DMSO controls (fold change (ratio)); higher = more amine produced, active = hit call of the paper (significant change in both replicates, either direction)
Procedure, shortened: as §2

[11] = tested on: Klebsiella aerogenes DSM 30053; assay: as above
Procedure, shortened: as §2

[12] = tested on: Ruminococcus gnavus DSM 108212; assay: fold change of 2-Phenylethylamine concentration vs plate DMSO controls (fold change (ratio)); higher = more amine produced, active = hit call of the paper (significant change in both replicates, either direction)
Procedure, shortened: as §2

c1ccc(CNc2ncnc3nc[nH]c23)cc1 [Aminopurine, 6-benzyl] (20 µM)
growth [1]: 1.09
growth [2]: 0.978
growth [3]: 0.971
growth [4]: 0.966
fold change of Histamine concentration [5]: 1.06 (inactive)
fold change of Tryptamine concentration [6]: 0.971 (inactive)
fold change of Tryptamine concentration [7]: 0.932 (inactive)
fold change of Putrescine concentration [8]: 1.03 (inactive)
fold change of Putrescine concentration [9]: 1.02 (inactive)
fold change of Cadaverine concentration [10]: 1.02 (inactive)
fold change of Cadaverine concentration [11]: 1 (inactive)
fold change of 2-Phenylethylamine concentration [12]: 0.856 (inactive)

CN[C@H](CC(C)C)C(=O)N[C@H]1C(=O)N[C@@H](CC(N)=O)C(=O)N[C@H]2C(=O)N[C@H]3C(=O)N[C@H](C(=O)N[C@H](C(=O)O)c4cc(O)cc(O)c4-c4cc3ccc4O)[C@H](O)c3ccc(c(Cl)c3)Oc3cc2cc(c3O[C@@H]2O[C@H](CO)[C@@H](O)[C@H](O)[C@H]2O[C@H]2C[C@](C)(N)[C@H](O)[C@H](C)O2)Oc2ccc(cc2Cl)[C@H]1O [Vancomycin hydrochloride] (20 µM)
growth [1]: 0
growth [2]: 1.06
growth [3]: 1.01
growth [4]: 0.17
fold change of Histamine concentration [5]: 1.07 (inactive)
fold change of Tryptamine concentration [6]: 0.0328 (active)
fold change of Tryptamine concentration [7]: 0.0491 (active)
fold change of Putrescine concentration [8]: 1.01 (inactive)
fold change of Putrescine concentration [9]: 1.04 (inactive)
fold change of Cadaverine concentration [10]: 0.953 (inactive)
fold change of Cadaverine concentration [11]: 0.998 (inactive)
fold change of 2-Phenylethylamine concentration [12]: 0.0538 (active)

CC(C(=O)O)c1ccc(C(=O)c2cccs2)cc1 (centres undefined) [Suprofen] (20 µM)
growth [1]: 1.08
growth [2]: 0.983
growth [3]: 0.986
growth [4]: 0.974
fold change of Histamine concentration [5]: 1.03 (inactive)
fold change of Tryptamine concentration [6]: 1.04 (inactive)
fold change of Tryptamine concentration [7]: 1.09 (inactive)
fold change of Putrescine concentration [8]: 0.954 (inactive)
fold change of Putrescine concentration [9]: 0.995 (inactive)
fold change of Cadaverine concentration [10]: 1.01 (inactive)
fold change of Cadaverine concentration [11]: 0.986 (inactive)
fold change of 2-Phenylethylamine concentration [12]: 1.08 (inactive)

COCCOC(=O)C1=C(C)NC(C)=C(C(=O)OC/C=C/c2ccccc2)C1c1cccc([N+](=O)[O-])c1 (centres undefined) [Cilnidipine] (20 µM)
growth [1]: 1.19
growth [2]: 0.996
growth [3]: 1.16
growth [4]: 0.973
fold change of Histamine concentration [5]: 0.989 (inactive)
fold change of Tryptamine concentration [6]: 0.918 (inactive)
fold change of Tryptamine concentration [7]: 0.945 (inactive)
fold change of Putrescine concentration [8]: 1 (inactive)
fold change of Putrescine concentration [9]: 1.01 (inactive)
fold change of Cadaverine concentration [10]: 0.982 (inactive)
fold change of Cadaverine concentration [11]: 1.03 (inactive)
fold change of 2-Phenylethylamine concentration [12]: 0.905 (inactive)

COC(=O)C1=C(C)NC(C)=C(C(=O)OC(C)C)C1c1cccc2nonc12 (centres undefined) [Isradipine] (20 µM)
growth [1]: 0.941
growth [2]: 1.06
growth [3]: 0.997
growth [4]: 1.22
fold change of Histamine concentration [5]: 1.09 (inactive)
fold change of Tryptamine concentration [6]: 0.944 (inactive)
fold change of Tryptamine concentration [7]: 1.03 (inactive)
fold change of Putrescine concentration [8]: 1.04 (inactive)
fold change of Putrescine concentration [9]: 1.01 (inactive)
fold change of Cadaverine concentration [10]: 0.991 (inactive)
fold change of Cadaverine concentration [11]: 1 (inactive)
fold change of 2-Phenylethylamine concentration [12]: 1.01 (inactive)

Nc1nc2n[nH]nc2c(=O)[nH]1 [Azaguanine-8] (20 µM)
growth [1]: 0.886
growth [2]: 1.05
growth [3]: 1.01
growth [4]: 0.846
fold change of Histamine concentration [5]: 1.04 (inactive)
fold change of Tryptamine concentration [6]: 0.988 (inactive)
fold change of Tryptamine concentration [7]: 0.924 (inactive)
fold change of Putrescine concentration [8]: 1.01 (inactive)
fold change of Putrescine concentration [9]: 0.968 (inactive)
fold change of Cadaverine concentration [10]: 1.01 (inactive)
fold change of Cadaverine concentration [11]: 1.03 (inactive)
fold change of 2-Phenylethylamine concentration [12]: 0.882 (inactive)

O=C(CCCl)NCc1ccccc1 [Beclamide] (20 µM)
growth [1]: 1.18
growth [2]: 1.02
growth [3]: 1
growth [4]: 1.07
fold change of Histamine concentration [5]: 1.03 (inactive)
fold change of Tryptamine concentration [6]: 1.02 (inactive)
fold change of Tryptamine concentration [7]: 1.02 (inactive)
fold change of Putrescine concentration [8]: 1.01 (inactive)
fold change of Putrescine concentration [9]: 1.01 (inactive)
fold change of Cadaverine concentration [10]: 1.04 (inactive)
fold change of Cadaverine concentration [11]: 0.996 (inactive)
fold change of 2-Phenylethylamine concentration [12]: 1.03 (inactive)

COc1cc(C)nc(-n2nc(C)cc2OC)n1 [Epirizole] (20 µM)
growth [1]: 0.918
growth [2]: 0.98
growth [3]: 1
growth [4]: 0.89
fold change of Histamine concentration [5]: 1.02 (inactive)
fold change of Tryptamine concentration [6]: 1.04 (inactive)
fold change of Tryptamine concentration [7]: 0.971 (inactive)
fold change of Putrescine concentration [8]: 0.949 (inactive)
fold change of Putrescine concentration [9]: 1.02 (inactive)
fold change of Cadaverine concentration [10]: 1.01 (inactive)
fold change of Cadaverine concentration [11]: 1.02 (inactive)
fold change of 2-Phenylethylamine concentration [12]: 1.02 (inactive)

Cn1c(=O)c2c(ncn2CC(=O)O)n(C)c1=O [Acefylline] (20 µM)
growth [1]: 0.895
growth [2]: 0.94
growth [3]: 1.02
growth [4]: 1.06
fold change of Histamine concentration [5]: 0.964 (inactive)
fold change of Tryptamine concentration [6]: 0.971 (inactive)
fold change of Tryptamine concentration [7]: 0.936 (inactive)
fold change of Putrescine concentration [8]: 0.93 (inactive)
fold change of Putrescine concentration [9]: 0.995 (inactive)
fold change of Cadaverine concentration [10]: 1.01 (inactive)
fold change of Cadaverine concentration [11]: 0.999 (inactive)
fold change of 2-Phenylethylamine concentration [12]: 0.886 (inactive)

CC(C)Cc1ccc(CC(=O)O)cc1 [Ibufenac] (20 µM)
growth [1]: 1.08
growth [2]: 1.1
growth [3]: 1.06
growth [4]: 1.24
fold change of Histamine concentration [5]: 0.908 (inactive)
fold change of Tryptamine concentration [6]: 1.04 (inactive)
fold change of Tryptamine concentration [7]: 1 (inactive)
fold change of Putrescine concentration [8]: 1.06 (inactive)
fold change of Putrescine concentration [9]: 1.01 (inactive)
fold change of Cadaverine concentration [10]: 0.994 (inactive)
fold change of Cadaverine concentration [11]: 1.01 (inactive)
fold change of 2-Phenylethylamine concentration [12]: 0.976 (inactive)

CCc1cccc(CC)c1NC(=O)CN(CC(=O)O)CC(=O)O [Etifenin] (20 µM)
growth [1]: 1.08
growth [2]: 1
growth [3]: 1.08
growth [4]: 1.1
fold change of Histamine concentration [5]: 0.925 (inactive)
fold change of Tryptamine concentration [6]: 1.02 (inactive)
fold change of Tryptamine concentration [7]: 0.951 (inactive)
fold change of Putrescine concentration [8]: 0.998 (inactive)
fold change of Putrescine concentration [9]: 1 (inactive)
fold change of Cadaverine concentration [10]: 0.987 (inactive)
fold change of Cadaverine concentration [11]: 1.02 (inactive)
fold change of 2-Phenylethylamine concentration [12]: 0.924 (inactive)

O=c1cc(-c2ccc(O)c(O)c2)oc2cc(O)cc(O)c12 [Luteolin] (20 µM)
growth [1]: 0.877
growth [2]: 0.977
growth [3]: 0.977
growth [4]: 1.11
fold change of Histamine concentration [5]: 0.969 (inactive)
fold change of Tryptamine concentration [6]: 0.776 (inactive)
fold change of Tryptamine concentration [7]: 0.985 (inactive)
fold change of Putrescine concentration [8]: 1.07 (inactive)
fold change of Putrescine concentration [9]: 0.991 (inactive)
fold change of Cadaverine concentration [10]: 1.03 (inactive)
fold change of Cadaverine concentration [11]: 1.02 (inactive)
fold change of 2-Phenylethylamine concentration [12]: 1.08 (inactive)
